# HGIII-sPLA2 inh: Inhibits HGIII-sPLA2 liposome hydrolysis, primary screen; QFRET BODIPY PC-A2 liposome hydrolysis, fluorescence; hit rate 0.56% among 370,000; inhibition, % at 12.2 µM; Q9NZ20;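 active = inhibition above mean plus 3 SD of compounds lying within the high and low control bounds, cut at about 19% in these data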;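 note: 0% = median of test compound wells and 100% = no enzyme DMSO wells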
# proKLK7 act: activates the human kallikrein-7 zymogen. AID 652039. purified proKLK7, EDANS-DABCYL substrate fluorescence; 100% is mature enzyme control, 0% vehicle. hit rate 0.9% among 370,000. P49862. activation, % at 7 µM;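 active = activation above the mean of all tested compounds plus 3 SD, computed per campaign excluding outliers beyond control limits, cut at about 13% in these data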
# ADAM10 inh: ADAM10 inhibition, QFRET primary screen | O14672 | recombinant ADAM10, EDANS/DABCYL FRET peptide cleavage, 3 h | inhibition, % at 7 µM | hit rate 0.62% among 370,000 | AID 720582;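 active = inhibition above a per-campaign cutoff equal to the mean of compounds falling between control-based bounds plus 3 SD, cut at about 20% in these data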;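 note: 0% = DMSO wells while the 100% control is not disclosed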
# Target sequence (O14672 214-748 limits assumed): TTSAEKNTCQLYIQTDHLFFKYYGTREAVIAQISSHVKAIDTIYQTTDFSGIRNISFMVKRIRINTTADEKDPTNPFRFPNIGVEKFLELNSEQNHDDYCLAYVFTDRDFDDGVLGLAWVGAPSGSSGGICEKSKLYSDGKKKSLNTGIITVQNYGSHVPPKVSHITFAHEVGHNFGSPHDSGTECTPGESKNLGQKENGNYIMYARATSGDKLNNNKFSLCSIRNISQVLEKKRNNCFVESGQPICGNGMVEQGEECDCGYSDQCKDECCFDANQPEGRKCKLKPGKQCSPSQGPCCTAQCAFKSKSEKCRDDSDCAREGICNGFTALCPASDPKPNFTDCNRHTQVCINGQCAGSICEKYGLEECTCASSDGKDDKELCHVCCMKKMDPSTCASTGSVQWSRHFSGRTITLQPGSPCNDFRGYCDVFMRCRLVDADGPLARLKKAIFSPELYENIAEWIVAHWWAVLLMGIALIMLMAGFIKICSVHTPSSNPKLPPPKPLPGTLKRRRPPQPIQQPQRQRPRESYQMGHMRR
# ADAM17 inh: inhibitors of human ADAM17; recombinant ADAM17, EDANS/DABCYL FRET peptide cleavage; P78536; AID 720648; hit rate 0.83% among 370,000; inhibition, % at 6.95 µM;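 active = inhibition above the mean of compounds lying between control limits plus 3 SD, set per campaign, cut at about 8.5% in these data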;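 note: 0% = DMSO-only wells as the low control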
# PLC-beta3 inh: inhibitors of human phospholipase C beta3; AID 720704; inhibition, % at 12.2 µM; Q01970; Purified PLC-beta3, fluorogenic substrate, fluorescence; hit rate 0.18% among 370,000; in the data active = inhibition above about 11%;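 note: 0% = median of compound wells on plate and 100% = full blocker control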
# PLCg1 inh: PLC-gamma1 (human) inhibition, primary screen. P19174. purified PLC-gamma1, fluorogenic substrate, fluorescence. inhibition, % at 12.2 µM. hit rate 0.84% among 370,000. AID 720700; in the data active = inhibition above about 9.5%
# Starred values were filed as active, the others as inactive; i = inactive. Sampled rows, rich in hits. Any-hit rate of the full collection: about 3.4%.
SMILES,HGIII-sPLA2 inh,proKLK7 act,ADAM10 inh,ADAM17 inh,PLC-beta3 inh,PLCg1 inh
COc1ccc(S(=O)(=O)N(C)C[C@H]2Oc3c(NC(=O)C4CCCCC4)cccc3C(=O)N([C@H](C)CO)C[C@@H]2C)cc1,-18.8,0.8,3.2,-3.6,-0.8,9.6*
O=C(CSc1nnc(-c2ccncc2)n1Cc1ccco1)Nc1nccs1,2.4,-0.6,-6.2,-2.4,2.4,-2.8
Cc1cccc(C)c1OCC(O)Cn1nnc2ccccc21 (stereo not drawn),-6.8,0.2,-0.1,-5.7,-0.1,5.5
CCN1C(=O)c2cccc3c(S(=O)(=O)Nc4ccccn4)ccc1c23,-10.9,19.2*,-48.8,-11.4,-431.1,-342.1
COc1ccc(CNc2nn3c(-c4cccc(C(=O)N(C)C)c4)cnc3s2)cc1,-5.5,-0.1,0.3,2.1,1.0,6.2
COC(=O)C1(C)NC(c2ccc(O)cc2)C2C(=O)N(c3ccc(F)cc3)C(=O)C21 (stereo not drawn),5.8,0.3,8.0,4.4,3.0,15.2*
NNc1ccc([N+](=O)[O-])c2[nH][nH]c(=O)c12,8.2,-0.4,-6.0,-1.5,-5.0,22.6*
CCN1CCSc2ccc(C(=O)NCc3ccccc3Br)cc21,1.4,-25.1,i,-382.8,i,i
CN(C)CCCN(C(=O)c1ccc2c(c1)CCCC2)c1nc2ccc(Cl)cc2s1,-25.1,0.4,17.3,8.7*,0.1,7.0
CCCCCCCCCCCCN1[C@@H](CC(=O)O)c2cc(C(F)(F)F)ccc2S1(=O)=O,-26.4,-0.1,21.8*,2.5,-4.9,-1.8
CCOC(=O)c1cc2c(=O)n3ccccc3nc2n(Cc2ccco2)c1=NC(=O)c1ccc(OC)cc1OC,0.8,16.5*,i,i,i,i
COc1cc(C(F)(F)F)c(C(=O)NCc2cccc(Cl)c2)cn1,-1.5,0.3,6.5,-1.9,-0.9,-0.7
CC(C)c1ccc(NC(=O)Nc2nc(C(N)c3ccccc3)cs2)cc1 (stereo not drawn),16.8,-1.0,18.2,8.1,4.4,8.2
CCCN1CNC(=S)N(Cc2ccccc2)C1,14.1,-0.3,-5.2,-3.8,0.0,0.6
COC(=O)[C@]12C[C@H](CC(=O)N3CCOCC3)C(=O)N(Cc3ccccc3)C1=C[C@H](C1CCCC1)O[C@@H]2C,-3.9,0.0,-1.3,-2.1,3.0,1.2
O=C(CN1CCCN(S(=O)(=O)c2ccc(Br)s2)CC1)Nc1ccc(Cl)cc1,-7.2,-0.1,20.0*,1.6,-25.0,-2.1
CC1(C(=O)Nc2ccc(F)cc2F)CCN1C(=O)Cc1ccc(Cl)cc1Cl (stereo not drawn),-5.9,1.3,-1.8,4.1,3.1,4.7
Cc1cccc(-n2nc3c(c2NC(=O)c2ccco2)CSC3)c1C,5.6,0.6,16.2,9.1*,-6.6,-3.4
COc1cccc(NC(=O)Nc2ccc(Cc3ccncc3)cc2)c1,-23.8,-0.6,2.5,5.0,2.3,4.0
O=S(=O)(NCc1ccccc1)c1ccccc1Br,-4.7,-0.2,5.7,-2.8,3.2,-1.2
COc1ccc(C(=O)N2CCCC2)cc1S(=O)(=O)N1CCC(C)CC1,-5.8,0.6,6.2,8.5,10.6*,3.4
COc1ccc(C)cc1S(=O)(=O)N1CCCC(N2CCOCC2)C1 (stereo not drawn),-4.9,0.0,-2.4,-2.6,-6.1,3.6
Cc1cccc(C2C3=C(Nc4[nH]n(-c5ccccc5)c(=O)c42)c2ccccc2C3=O)c1 (stereo not drawn),-15.7,0.0,16.4,9.8*,-1.3,-3.1
S=C(NC1CCCC1)NC1CCCC1,9.4,0.3,8.7,0.1,0.2,4.5
O=C(NC1CCCCC1)c1cc(-c2ccccc2O)on1,3.5,-0.2,-8.0,5.8,-4.4,-4.6
SMILES,HGIII-sPLA2 inh,proKLK7 act,ADAM10 inh,ADAM17 inh,PLC-beta3 inh,PLCg1 inh
O=C(NC(=S)Nc1ccc(O)cc1)c1cncc(Br)c1,21.9*,-0.5,-3.3,-2.1,-2.3,2.3
COc1ccc2c(c1)OC[C@H]1[C@H]2N2C(=O)c3ccc(C)cc3NC(=O)[C@@]2(C)[C@H]1c1ccccc1,40.4*,-0.9,16.4,9.6*,-0.3,-0.3
CC(=O)[C@@]1(O)CC[C@H]2[C@@H]3CCC4=CC(=O)CC[C@]4(C)[C@H]3[C@@H](O)C[C@@]21C,8.4,-0.2,12.8,4.5,5.8,10.7*
COc1ccc(N(C)S(=O)(=O)c2cccc(C(=O)Nc3ccc(OC)nc3)c2)cc1,-5.9,0.7,7.1,1.9,-0.6,-0.8
COc1ccc(S(=O)(=O)N2CCCCCC2)cc1NC(=O)CN1C(=O)CNC1=O,4.7,0.7,-5.8,7.3,9.4,11.2*
Cc1ccc(-c2cc(C(=O)N3CCN(c4ccc(F)cc4)CC3)c3ccccc3n2)o1,-5.8,-21.5,-284.9,-99.6,i,i
CCCC[C@@H]1CC2=C(C(=O)OC(C)(C)O2)[C@@H](c2ccc(F)cc2)O1,4.8,-0.5,4.8,-1.2,1.0,4.5
CC(=O)CSc1nnc(C(F)(F)F)n1C,0.0,0.1,-3.2,-2.7,-3.8,2.2
CN(C(=O)CS(=O)(=O)Cc1ccccc1Cl)c1ccccc1,3.5,-0.2,-0.1,-1.1,0.1,1.9
S=C(Nc1ccc(Cl)c(Cl)c1)NC1CCN(Cc2ccccc2)CC1,-23.4,0.4,19.8*,3.7,2.0,2.0
CCOc1ccc2c3c(c(=O)oc2c1OCC)CCCC3,3.7,-0.4,-170.6,-69.8,i,i
CCN(CC)S(=O)(=O)c1ccc2c(c1)nc(CCC(=O)Nc1cccc(C(F)(F)F)c1)n2CC,-59.2,0.2,17.4,10.4*,1.3,5.3
CN(C1CCCCC1)S(=O)(=O)c1ccc(NC(=O)c2ccc(Br)o2)cc1,-20.8,0.9,20.3*,6.5,0.3,-0.3
COc1cccc(NC(=O)CN(C)C(=O)CC2Sc3ccccc3NC2=O)c1 (stereo not drawn),2.4,-0.2,-7.2,-1.1,-4.6,1.1
COc1ccc(CNC(=O)C(=O)NCCCn2ccnc2)cc1,2.8,-0.1,4.9,-1.6,-2.2,1.8
NC(=O)c1ccc(N=C2C(=O)Nc3ccc([N+](=O)[O-])cc32)cc1,9.8,-0.5,10.5,8.3,-4.0,10.7*
CCN(C(=O)COC(=O)c1cc(-c2cccs2)nc2ccccc12)C1CCS(=O)(=O)C1 (stereo not drawn),-23.1,-64.9,i,-385.2,i,i

# Bioassay records (PubChem)
